Results filed as inconclusive are left out. Active and inactive are the calls of the source. The call rests on the fitted dose curve; in most records, active means well fitted curve in the direction sought with a large enough effect; inconclusive means small, poorly fitted or top-dose-only effect, or another doubt; inactive means no such curve, though single readings can be large; an effect the other way counts as inactive or inconclusive.
How the values were obtained:
NIH3T3 = assay: qHTS assay to identify novel small-molecules to repurpose for Merkel cell carcinoma treatment (AID 1296009); conditions: MCC and control cell lines, CellTiter-Glo viability, 72 h; at 44.8 µM (top of the series) unless noted; further: nearly all actives have a fitted effect of over 60% in size
Method in brief: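 Cells were incubated with compound for 72 hr at 37 degree celsius before CellTiter-Glo addition. Luminescence was normalized with no-cell wells as full cytotoxicity and DMSO as baseline.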

C33A = assay: Primary qHTS to identify gynecologic anti-cancer compounds using libraries of approved drugs and bioactive compounds (AID 1345084); conditions: Gynecologic cancer cell panel viability, ATPlite luminescence, 48 h; series mostly up to 57.5 µM; further: nearly all actives have a fitted effect of over 55% in size
Method in brief: (§1)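 Cytotoxicity screen measuring ATP content by luciferase luminescence. Each compound is applied at five concentrations for 48 h at 37 C with 5% CO2.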

CAOV3 = assay: as above; conditions: Gynecologic cancer cell panel viability, ATPlite luminescence, 48 h; series mostly up to 57.5 µM
Method in brief: as §1

CASKI = assay: as above; conditions: Gynecologic cancer cell panel viability, ATPlite luminescence, 48 h; series mostly up to 57.5 µM
Method in brief: as §1

Es-2 = assay: as above; conditions: Gynecologic cancer cell panel viability, ATPlite luminescence, 48 h; series mostly up to 57.5 µM
Method in brief: as §1

HeLa = assay: as above; conditions: Gynecologic cancer cell panel viability, ATPlite luminescence, 48 h; series mostly up to 57.5 µM
Method in brief: as §1

Hek293T = assay: as above; conditions: Gynecologic cancer cell panel viability, ATPlite luminescence, 48 h, control line for the selectivity index; series mostly up to 57.5 µM
Method in brief: as §1

JEG-3 = assay: as above; conditions: Gynecologic cancer cell panel viability, ATPlite luminescence, 48 h; series mostly up to 57.5 µM
Method in brief: as §1

OV90 = assay: as above; conditions: Gynecologic cancer cell panel viability, ATPlite luminescence, 48 h; series mostly up to 57.5 µM
Method in brief: as §1

PA-1 = assay: as above; conditions: Gynecologic cancer cell panel viability, ATPlite luminescence, 48 h; series mostly up to 57.5 µM
Method in brief: as §1

SKOV3 = assay: as above; conditions: Gynecologic cancer cell panel viability, ATPlite luminescence, 48 h; series mostly up to 57.5 µM
Method in brief: as §1

Tov-21-G = assay: as above; conditions: Gynecologic cancer cell panel viability, ATPlite luminescence, 48 h; series mostly up to 57.5 µM
Method in brief: as §1

Tov112D = assay: as above; conditions: Gynecologic cancer cell panel viability, ATPlite luminescence, 48 h; series mostly up to 57.5 µM
Method in brief: as §1

Measured: Potency

COc1cc(/C=C/C(=O)OC2CC3CCC2(C)C3(C)C)ccc1O (configuration not stated)
inactive: all assays above

O=c1ccn([C@@H]2O[C@H](CO)[C@@H](O)[C@H]2O)c(=O)[nH]1
inactive: all assays above

CC(CCC1C(C(=O)O)=CC(=O)CC1(C)C)O[C@@H]1O[C@H](CO)[C@@H](O)[C@H](O)[C@H]1O (some centres not stated)
inactive: all assays above

COc1ccccc1[C@@H]1C2=C(CC(C)(C)CC2=O)Nc2n[nH]c(C(F)(F)F)c21
inactive: all assays above

CC(=O)NC(CCC(=O)O)C(=O)NCCc1ccc(O)cc1 (configuration not stated)
inactive: all assays above

C=CCc1ccc(O[C@@H]2O[C@H](CO[C@@H]3O[C@@H](C)[C@H](O)[C@@H](O)[C@H]3O)[C@@H](O)[C@H](O)[C@H]2O)cc1
inactive: NIH3T3 inactive [at 17.4 µM] | C33A | CAOV3 | CASKI | Es-2 | HeLa | Hek293T | JEG-3 | OV90 | PA-1 | SKOV3 | Tov-21-G | Tov112D

CC1CCC2(O1)C(C)(C)CC(O[C@@H]1O[C@H](CO[C@@H]3OC[C@](O)(CO)[C@H]3O)[C@@H](O)[C@H](O)[C@H]1O)CC2(C)O (some centres not stated)
inactive: NIH3T3 inactive [at 17.4 µM] | C33A | CAOV3 | CASKI | Es-2 | HeLa | Hek293T | JEG-3 | OV90 | PA-1 | SKOV3 | Tov-21-G | Tov112D

C=C1CCC2(OC1)OC1CC3C4CC=C5CC(O)CC(O[C@@H]6OC[C@@H](O)[C@H](O)[C@H]6O)C5(C)C4CCC3(C)C1(O)C2C (some centres not stated)
inactive: NIH3T3 inactive [at 17.4 µM] | C33A | CAOV3 | CASKI | Es-2 | HeLa | Hek293T | JEG-3 | OV90 | PA-1 | SKOV3 | Tov-21-G | Tov112D

C[C@@H]1CC[C@]2(C(=O)O[C@@H]3O[C@H](CO)[C@@H](O)[C@H](O)[C@H]3O)CC[C@]3(C)C(=CCC4[C@@]5(C)C[C@@H](O)[C@H](O)C(C)(C)C5CC[C@]43C)C2[C@]1(C)O (some centres not stated)
inactive: NIH3T3 inactive [at 17.4 µM] | C33A | CAOV3 | CASKI | Es-2 | HeLa | Hek293T | JEG-3 | OV90 | PA-1 | SKOV3 | Tov-21-G | Tov112D

O=C(O)c1cc(O)c2cccc(O)c2c1O[C@@H]1O[C@H](CO)[C@@H](O)[C@H](O)[C@H]1O
inactive: all assays above

COc1cc(COC2OC(CO)C(O)C(O)C2O)cc(OC)c1O (configuration not stated)
inactive: all assays above

CC1CCC2C(C(=O)O)=CC3CC(C)(C)CC132 (configuration not stated)
inactive: all assays above

CC(=O)OCC(=O)O[C@@H]1[C@H]2[C@@H](OC(=O)c3ccccc3)[C@@H](C)C[C@]2(O)[C@H](OC(C)=O)C2(C)[C@H]3CC(C)(C)C(=O)[C@@H]3CC1(OC(C)=O)[C@@H]2OC(C)=O (some centres not stated)
inactive: NIH3T3 inactive [at 17.4 µM] | C33A | CAOV3 | CASKI | Es-2 | HeLa | Hek293T | JEG-3 | OV90 | PA-1 | SKOV3 | Tov-21-G | Tov112D

O=C(O)c1ccc(CCCc2ccc(OCCc3ccc(F)cc3)cc2)o1
inactive: all assays above
